Screening results deposited in PubChem BioAssay by ICCB-Longwood Screening Facility, Harvard Medical School.
Compounds with a hit are over-represented: about 1.5% of the library has one in this group of screens.
Mtb MenB inh = Mtb MenB enzyme inhibition | MenB enzyme assay, absorbance read-out | inhibition, % (no concentration beside the values) | hit rate 0.43% among 100,000 | AID 540299; in the data active means inhibition above about 21%, passing the limit was not always enough
Polio RdRp inh = inhibitors of poliovirus RNA polymerase binding and polymerization; P03300; poliovirus polymerase elongation, fluorescence polarization; stronger effect = lower value; % elongation, % (compound at 16.7 µg/mL); hit rate 0.66% among 150,000; AID 588519; in the data active means % elongation below about 90%
MbtI inh = blocks the Mycobacterium tuberculosis siderophore enzyme MbtI; purified MbtI enzyme, fluorescence intensity read-out; inhibition, % (concentration not given with the values); hit rate 0.89% among 100,000; AID 493033; in the data active means inhibition mostly above about 56%, no sharp cut-off; inactive means mostly below about 77%
Target sequence (P9WFX0 whole entry, looked up): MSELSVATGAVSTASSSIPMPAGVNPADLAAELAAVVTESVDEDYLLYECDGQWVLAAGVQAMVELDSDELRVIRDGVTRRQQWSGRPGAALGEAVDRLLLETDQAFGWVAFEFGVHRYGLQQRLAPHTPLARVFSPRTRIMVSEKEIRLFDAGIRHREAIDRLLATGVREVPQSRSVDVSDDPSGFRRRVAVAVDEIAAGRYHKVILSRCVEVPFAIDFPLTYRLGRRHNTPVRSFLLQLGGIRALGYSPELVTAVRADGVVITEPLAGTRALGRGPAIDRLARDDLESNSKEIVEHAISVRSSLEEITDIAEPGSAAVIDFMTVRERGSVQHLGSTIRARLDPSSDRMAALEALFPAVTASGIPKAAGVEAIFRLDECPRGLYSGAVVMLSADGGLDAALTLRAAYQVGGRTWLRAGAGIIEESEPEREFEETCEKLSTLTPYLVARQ
A number is an active result; n = inactive; x = no result shown; ! = not confirmed by another sample.

SMILES	Mtb MenB inh	Polio RdRp inh	MbtI inh
O=C1C(Nc2cccc(O)c2)=C(n2nnc3ccccc32)C(=O)c2ccccc21	n	51	n
O=C(CNc1ccccc1Cl)N/N=C1\CCCc2ccccc21	39	n	n
CC1CCN(C(=O)CN(CCc2ccccc2)S(C)(=O)=O)CC1	n	n	n
COc1ccc2oc(/C=C/N(C)C)c(C(=O)c3ccc(Br)cc3)c2c1	n	n	x
O=C(NCc1csc(-c2cccs2)n1)Nc1ccc2c(c1)OCCCO2	n	n	n
CCOc1ccc(C(=O)Nc2sc3c(c2C(N)=O)CCC3)cc1	x	n	n
COc1ccc(/C(COc2ccccc2O)=N\O)cc1	n	n	n
CCN(CC)CC(=O)N1N=C(c2ccc(OC)cc2)CC1c1cccc(OC)c1OC (stereo not given)	n	n	n
CC1(C(=O)NCC(=O)c2cccs2)Cc2ccccc2C(=O)O1 (stereo not given)	n	n	n
CC(C)CCNC(=O)Nc1cn(C)c(=O)c2ccccc12	n	n	n
O=C(Cn1cnc2ccccc2c1=O)N1CCCCCC1	33	n	n
O=C(OCCN1C(=O)c2ccccc2C1=O)c1c2c(nc3ccccc13)CCC2	n	n	n
CS/C(=C(/C#N)S(=O)(=O)C(C)C)N1CCCCC1	n	n	n
Cc1nc2cc3ccccc3cc2c(=O)n1CCCNC1CCCCC1	n	90	x
CCCc1cc(=O)[nH]c(SCC(=O)c2cc(C)n(-c3ccc4c(c3)OCO4)c2C)n1	n	n	n
O=C(c1cc(=O)[nH]c2ccccc12)N(Cc1ccco1)Cc1cccs1	n	n	n
O=C(O)/C=C1\OC(=O)c2ccccc21	n	n	n
O=C(NC1CCCCC1)Sc1ccc(Cl)cc1	n	n	76
Cc1sc2nc[nH]c(=S)c2c1C	n	n	57!
Cc1ccc(NC(=S)N(Cc2cccc(C)c2)c2ccccn2)cc1	n	n	n
N#C/C(=C(/O)C(F)(F)F)c1nnc2n1CCCCC2	x	n	n
O=C(O)c1cc(-c2ccccc2)nc2ccccc12	n	n	x
O=C(c1cn(CCOc2ccccc2)c2ccccc12)C1CC1	n	n	x
Cc1nc2c3ccccc3nc(NNC(=O)CCC(=O)N3CCN(c4ccccc4)CC3)n2n1	x	85.0	x
CCOc1ccc(-c2cc(C(=O)NC(C)c3ccc4c(c3)OCCO4)[nH]n2)cc1 (stereo not given)	n	n	n
SMILES	Mtb MenB inh	Polio RdRp inh	MbtI inh
O=C(COC(=O)C1CC(=O)N(CCc2ccccc2)C1)NC1CC1 (stereo not given)	n	n	n
CC1(C)Cc2c(C#N)c(NCC3CCCO3)nc(-c3ccccc3)c2CO1 (stereo not given)	n	n	n
Cc1ccc(N(CC(=O)O)S(=O)(=O)c2ccccc2)cc1	n	n	n
CCCOc1ccc(OC(=O)c2c(-c3ccccc3Cl)noc2C)cc1	x	n	x
CCN(c1ccccc1C)S(=O)(=O)c1nnc(NC(=O)c2ccco2)s1	x	n	x
C(=N\n1cnnc1)/c1ccc(N2CCOCC2)s1	n	n	n
CCOC(=O)c1sc(NS(=O)(=O)c2ccccc2C(F)(F)F)cc1C	n	n	n
COc1ccc(C(=O)NC(Nc2cc(C)on2)(C(F)(F)F)C(F)(F)F)cc1	n	n	n
CN1C(=O)Cc2ccccc21	n	n	n
Cc1ccc(-c2cn3c4ccccc4nc3n2CCCN2CCCCC2)cc1	n	90	x
CC[n+]1c(-c2ccccc2)c2cc(N)ccc2c2ccc(N)cc21	n	75.0	n
Cc1nc(CSc2nc(N)c(C#N)cc2C#N)cs1	n	n	n
CCOC1(O)C(=O)c2ccccc2C(=O)C1(O)OCC (stereo not given)	x	x	n
CN1C(=S)N(C2CC2)C(=O)/C1=C\c1ccc(OC(F)F)cc1	n	n	n
O=C1C(c2c(O)n(-c3cc(Cl)cc(Cl)c3)[nH]c2=O)=Nc2ccccc21	n	n	84.0
CC1CC(C)CN(CCC(=O)Nc2ccccc2F)C1 (stereo not given)	n	n	n
N#C/C(=C\c1cc(Br)c(O)c(Br)c1)c1nc2ccccc2c(=O)[nH]1	x	n	x
O=C1C(=C2NCCN2)CC/C1=C\c1ccco1	n	n	n
COc1ccc2nc(SCC(=O)c3ccc(O)c(O)c3)[nH]c2c1	n	n	70
COC(=O)N/N=C1/C(=O)c2cccc3cccc1c23	n	n	n
CN1C(=O)Cc2cc(S(=O)(=O)CCC(=O)Nc3ccccc3)ccc21	x	-22	x
CCOC(=O)COc1ccccc1C(=O)O	n	n	n
CC(C)(/C=N/Nc1nc2ccccc2o1)CO	n	n	n
O/N=C1/CCCc2nn(-c3ccccc3)nc21	n	62	x
CN(C)C(CNCc1ccc(-n2cnc3ccccc32)cc1)c1ccco1 (stereo not given)	32	n	n
Cc1ccccc1N1C(=O)C=CC1=O	n	n	100.1
CS(=O)(=O)N(CCc1ccccc1)CC(=O)N1CCOCC1	34	n	n
O=C(CC1Sc2ncnn2C1=O)Nc1ccccc1 (stereo not given)	n	n	100.0
O/N=C1\CCCc2c1nc(-c1ccccc1Cl)n2O	n	n	x
